Shown are actives, neighbours in structure and some others; about 0.55% of the full set was active somewhere.
pAkt inh: Akt phosphorylation inhibition | activity change, % for hits at 50 µM | AID 651550 | actives 0.32% (n = 360,000) | Neuro2A IGF-stimulated pAkt S473 HTRF, 20 min; active compounds read low; in the data active = activity change below about -80%; inconclusive = mostly about -51% to -80%; also: % is scaled to controls: 0 for no effect and ±100 for the full control effect
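Neuro2A cells in DMEM with 0.5% FBS, overnight at 37 deg C, given compound at single 50 µM final, then IGF (6 nM final) for 20 min at 37 deg C. Lysed; phospho-Akt Ser473 by HTRF after 24 h, 665/615 ratio.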
TCR activator: T cell receptor activation | primary human leukocytes, anti-CD3, IL-2 HTRF, 48 h | Potency, µM (series often up to 9.22 µM), inactives show top-dose activation of IL-2 secretion, usual class: activators | 330,000 tested, under 10 active | AID 504894; also: % of control where 0% means no effect
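Primary human leukocytes incubated 48 hr with anti-CD3 beads plus compound, without co-stimulation. Secreted IL-2 measured by HTRF (europium cryptate/d2 anti-IL-2 pair, 320 nm excitation, 665 nm emission).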
RGS4 inhibitor: blocks human RGS4-accelerated GTP hydrolysis; Transcreener GDP fluorescence polarization, RGS4-accelerated GTP hydrolysis; Potency, µM (titrated, usually from 114 µM), for the others: at the top dose activity change, negative = inhibition, hits mostly inhibitors; actives 0.039% (n = 390,000); AID 504845; also: potency is read from the fitted curve at half-maximal effect; % is scaled to controls: 0 for no effect and ±100 for the full control effect; nearly all actives have a fitted effect of over 75% in size
Target sequence (P49798 whole entry, looked up): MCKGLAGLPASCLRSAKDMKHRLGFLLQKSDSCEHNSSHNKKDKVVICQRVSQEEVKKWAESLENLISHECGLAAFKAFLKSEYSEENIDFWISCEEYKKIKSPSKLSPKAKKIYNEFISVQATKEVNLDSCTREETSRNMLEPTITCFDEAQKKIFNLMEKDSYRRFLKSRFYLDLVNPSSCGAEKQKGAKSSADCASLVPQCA
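MLSMR compounds (23 nl, pin-transferred) preincubated 10 min at room temperature with a 500nM (2x) first reagent, then RGS4 at 900nM (2x) plus Transcreener GDP mix added; fluorescence polarization (620/688 nm) read before and after 90 min at 30 °C.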
LDHA inh: blocks human lactate dehydrogenase A; actives 0.15% (n = 480,000); AID 1347041; purified LDHA, NADH/diaphorase-resazurin fluorescence; active compounds read low; activity change, % (values are at about 110 or 230 µM); P00338; in the data active = activity change below about -30%; inconclusive = mostly about -25% to -30%;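 also: plate controls were DMSO wells for no effect and wells without enzyme for full effect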
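Human LDH5 at 2 nM final in Tris HCl pH 7.4 with 0.06 mM NADH and 0.2 mM pyruvate, reacted 5 minutes at room temperature. Remaining NADH coupled via diaphorase/resazurin; resorufin fluorescence read at 0 and 20 minutes, normalized to enzyme-free and DMSO wells.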
TSHR antag: antagonists of human thyroid stimulating hormone receptor; P16473; TSHR-expressing cells, TSH-stimulated cAMP HTRF, 2 h; active compounds read low; activity change, negative = inhibition, % at 11.5 µM; actives 0.2% (n = 330,000); AID 504810;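 active = activity change below a set negative limit, meaning inhibition stronger than a set level, cut at about -70% in these data; inconclusive = activity change between two set negative limits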; also: % is scaled to controls: 0 for no effect and ±100 for the full control effect
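TSHR-expressing cells, 200/well, pre-treated with compound, then stimulated with EC80 TSH (4nM final) for 2 hours at 37 deg C. cAMP measured by competitive HTRF: anti-cAMP cryptate antibody in lysis buffer plus cAMP-d2, read after 30 minutes at room temperature.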
Glioma ERSR ind: induces the endoplasmic reticulum stress response in human glioma cells; U87-MG GRP78 promoter luciferase reporter, 16 h; actives 0.02% (n = 420,000); AID 602332; Potency, µM, for inactives: at the highest dose activation, actives largely listed as activators; also: potency is read from the fitted curve at half-maximal effect; series mostly up to about 76 µM; % of control where 0% means no effect; nearly all actives have a fitted effect of over 35% in size
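ERSR induction read as luciferase luminescence (Bright-Glo, 10 min at room temperature) in stably transfected human U87-MG glioma cells exposed to compounds for 16 h, using GRP78 as sensor.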
Starred values were filed as active, the others as inactive; i = inactive; ? = inconclusive; / = no result shown; [ ] = dose if it differs, or a comment. Unless noted, calls follow the shape of the dose curve; as a rule, active = well fitted curve in the direction sought with a large enough effect; inconclusive = small, poorly fitted or top-dose-only effect, or another doubt; inactive = no such curve, though single readings can be large; an effect the other way counts as inactive or inconclusive.

SMILES	pAkt inh	TCR activator	RGS4 inhibitor	LDHA inh	TSHR antag	Glioma ERSR ind
CCn1nnc(NC(=O)c2ccc(C(C)(C)C)cc2)n1	-108%*	-5%	14%	-5	18	-9%
O=C1ON=C(c2ccccc2[N+](=O)[O-])/C1=C/c1cccc([N+](=O)[O-])c1O	i	-10%	-10%	-17	-9	0%
N#CNC(=O)c1ccc(-n2cccc2/C=C2\NC(=O)N(CC(=O)Nc3cccc(F)c3)C2=O)cc1	/	/	/	-14	/	/
Cc1cccc(C)c1NC(=O)CSc1nc(C)c(CC(=O)c2ccc(Br)cc2)c(C)c1C#N	-102%*	-1%	-15%	-2	6	-1%
COc1cccc(N2CCN(c3ncnc4c3cnn4-c3ccc(C)cc3C)CC2)c1	i	4%	-9%	3	-93*	-10%
CCCCOc1ccc(/C=N/Nc2cc(N3CCOCC3)nc(C)n2)cc1	i	/	7%	-3	-118*	-2%
Cc1ccccc1NCC(=O)N=Nc1c(O)[nH]c2ccc([N+](=O)[O-])cc12	i	5%	-21%[56.9 µM]	0	-9	-3%
O=C(Cc1ccccc1)Nn1c(O)c(/C=C2\C=Nc3ccccc32)sc1=S	i	1%	-13%	-9	-10	-1%
CCOc1ccc2c(c1)cc(C(=O)Nc1ccc(OC)cc1)n2C	/	/	/	13	/	/
CCSc1nnc(NC(=O)c2ccc3ccccc3n2)s1	-95%*	-1%	-13%	-1	-11	-7%
CC(=O)NCCc1ccc(-c2csc(-c3ccc(C)cc3)n2)s1	/	/	/	-1	/	/
COc1cccc(CNC(=O)c2cc3cc(OC)ccc3[nH]2)c1	/	/	/	2	/	/
O=C(CSc1ccc2c(c1)OCCO2)NCCN1C(=O)CSC1=O	-109%*	-2%	8%	-3	12	6%
FC(F)(F)c1cnc(N2CCC(=NOCc3ccc(Cl)cc3)CC2)c(Cl)c1	i	-4%	36%	3	4	-3%
CCOC(=O)N1CCN(C(=O)CCc2ccccc2)CC1	i	/	-2%	-1	-128*	-1%
Cc1ccc(NC(=O)/C(=C/c2ccco2)c2ccccc2)c(C)c1	-129%*	2%	-25%	-1	-3	-4%
Cn1c(CNc2nc(-c3ccccc3)cs2)nnc1SCC(=O)OC1CCCCC1	i	-6%[46.1 µM]	13%[11.4 µM]	-2	-5	-4%
CC1(C)Oc2ccc3ccc(=O)oc3c2/C(=C/Nc2ccc(O)cc2)C1=O	i	-22%	-47%	-11	-4	-6%
COc1cc(OC)c(NC(=O)Cn2cnc3sc(C)c(S(=O)(=O)N4CCOCC4)c3c2=O)cc1Cl	i	2%	-22%	-7	-97*	-2%
O=C(Nc1nnc(Cc2ccccc2)s1)c1cccs1	-82%*	-12%	1%	-9	-1	1%
CCc1nnc(CN2CCC(c3nc4ccccc4s3)CC2)o1	/	/	/	-36*	/	/
CC(C)NC(=O)c1cccc(Cl)c1	/	/	/	5	/	/
N#Cc1cn2ncnc2nc1N	/	/	/	-31*	/	/
COc1ccc(CC(=O)Nc2cccc(-c3nnc(-c4cccc(C)c4)o3)c2)cc1OC	i	-6%	-19%	-6	-92*	-8%
Cn1c(CNC(=O)c2ccc(Cl)cc2)nnc1SCC(=O)NC1CCCC1	i	-2%	10%	-3	-98*	-2%
SMILES	pAkt inh	TCR activator	RGS4 inhibitor	LDHA inh	TSHR antag	Glioma ERSR ind
O=c1ccc2ccc(OS(=O)(=O)c3ccc4c(c3)CCCC4)cc2o1	/	/	/	2	/	/
COc1ccc(-c2nc(CS(=O)(=O)CC(=O)NCc3cccnc3)c(C)o2)cc1	/	/	/	2	/	/
CCc1ccc(S(=O)(=O)c2cnc(SCC(=O)Nc3ccc(OC)cc3OC)[nH]c2=O)cc1	/	/	-16%	-10	/	-3%
CCN(C(=O)c1cc2c(=O)n3ccccc3nc2n1C)C1CCCCC1	i	-5%	-12%	3	-123*	2%
O=C1c2ccccc2CC[C@H]1CNCCc1ccc(O)cc1	/	/	4.2µM*	/	/	-12%
O=C1c2ccccc2CCC1CNCCc1ccc(O)cc1 (stereo not given)	/	/	?	/	/	3%
N#CC(C#N)C(c1ccsc1)c1c(-c2ccccc2)[nH][nH]c1=O (stereo not given)	-108%*	-4%	-1%[11.4 µM]	6	-4	0%
O=C1CCCC2=C1C(Cc1ccccc1)C1=C(CCCC1=O)O2	-118%*	-2%	4%	6	10	-5%
O=C(CSc1ncnc2nc[nH]c12)Nc1cc(Cl)ccc1Cl	/	/	/	-38*	/	/
COC(=O)C(C#N)c1nc2ccccc2nc1Cl (stereo not given)	/	/	/	6	/	/
O=C(Nc1ccc2c(c1)CCC2)c1ccc(F)cc1	i	4%[46.1 µM]	11%	-8	-12	-9%
O/N=C1\CCCc2c1nc(-c1ccccc1)n2O	/	/	/	6	/	/
COC(=O)C1=C(C)C(c2ccc(OC)cc2)NC(=O)N1 (stereo not given)	i	-4%	14%	-7	0	5%
CC(O)CNCCCOc1ccc(C(C)(C)c2ccccc2)cc1 (stereo not given)	/	/	/	-2	/	/
CN(C)c1nc2ccccc2c(N)c1-c1ccccc1	/	4%	-1%	-38*	3	-5%
COc1ccc(NC(=O)C(C)N2CCN(C)CC2)cc1 (stereo not given)	i	3%	-10%[56.9 µM]	-24	4	-5%
COc1ccc(-c2nc3c(s2)CN(C(C(=O)O)c2c[nH]c4cc(Br)ccc24)CC3)cc1 (stereo not given)	/	/	/	4	/	/
COc1ccc(S(=O)(=O)N2CCN(C(=O)NC3CCCCC3)CC2)cc1OC	-106%*	/	34%	-8	3	-5%
Nc1nc2nc(-c3ccccc3)cc(C(F)(F)F)c2s1	i	4%	-22%	-5	-99*	6%
C=CCn1c(=O)n(CCC#N)c(=O)n(CCC#N)c1=O	-99%*	3%	-7%	-4	-1	-5%
O=C(CN1C(=O)S/C(=C\c2cccn2-c2ccc(C(=O)O)cc2)C1=O)Nc1ccc(F)cc1	/	/	/	1	/	/
Cc1cc(=O)oc2cc(OCC(=O)NCCN(C)C)c(Cl)cc12	/	/	/	-2	/	/
O=C(CN1C(=O)CNC1=O)Nc1cccc(C(F)(F)F)c1	-101%*	8%	-9%	1	9	2%
CCN=C1SC(CC(=O)NC2CCCCC2)C(=O)N1CC (stereo not given)	i	0%	2%	-5	-1	-6%
COc1ccc(NC(=O)c2c(NC(=O)CCC(=O)O)sc3c2CCC(C(C)(C)C)C3)cc1 (stereo not given)	/	/	/	-30*	/	/

Screening results: PubChem, National Center for Advancing Translational Sciences (NCATS)
